From PubChem BioAssay
In the library only some 19% were active in any assay of this set; here they are far more common.
HT1080 IDH1KD tx – HT-1080 IDH1 knockdown cell toxicity (counter line). HT-1080 IDH1 knockdown viability, ATP luminescence, 48 h. Potency, µM (series often up to 46.1 µM), usual class: cytotoxic. 360,000 compounds, 2% hits. AID 686971
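Cytotoxicity counter-line: IDH1KD HT-1080, 48 h, CellTiter-Glo. Curves classed by r2, magnitude and activity.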
HT1080NT lethal – kills 2HG-producing HT-1080-NT fibrosarcoma cells. Potency, µM (top dose mostly 46.1 µM), usual class: cytotoxic. HT-1080-NT fibrosarcoma viability, CellTiter-Glo ATP luminescence, 48 h. 360,000 compounds, 1.6% hits. AID 686970;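 further: NT is the 2HG producing partner of a matched IDH1 knockdown line; nearly all actives have a fitted effect of over 55% in size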
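A 48-hour cytotoxicity screen used HT-1080-NT cells plated 2 hours before compound delivery. ATP-based CellTiter-Glo luminescence measured viability, normalized to DMSO and no-cell controls.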
DT40 TDP1 no CPT – qHTS for Inhibitors of human tyrosyl-DNA phosphodiesterase 1 (TDP1): qHTS in cells in absence of CPT. DT40 Tdp1-/- hTDP1 cells, no CPT, ATP luminescence, 48 h. Potency, µM (doses to about 46.2 µM), hits mostly inhibitors. 420,000 compounds, 15% hits; further: nearly all actives have a fitted effect of over 55% in size
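Luminescent ATP content (CellTiter-Glo) served as the growth readout. Knockout chicken DT40 cells expressing human TDP1 were exposed to compounds without camptothecin for a minimum 48 hr at 37 °C.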
KB-V1 cytotox – kills drug-selected multidrug resistant KB-V1 cells; KB-V1 MDR cells viability, CellTiter-Glo, 72 h; Potency, µM (top dose mostly 46.1 µM), usual class: cytotoxic; 400,000 compounds, 3.4% hits; AID 1347076; further: nearly all actives have a fitted effect of over 60% in size
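Drug-selected KB-V1 cells, grown in DMEM lacking phenol red with 10% FBS, receive compound titrations; after three days at 37 degrees C, surviving cell ATP is quantified by CellTiter-Glo luminescence and responses normalized and curve-fitted.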
KB-3-1 tox – kills parental KB-3-1 adenocarcinoma cells; AID 1347075; KB-3-1 viability, CellTiter-Glo ATP luminescence, 72 h; Potency, µM (highest dose often 46.1 µM), most hits filed as cytotoxic; 400,000 compounds, 1.4% hits; further: nearly all actives have a fitted effect of over 60% in size
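Viability of parental KB-3-1 cells, measured by CellTiter-Glo luminescence, followed a 72 h incubation at 37 °C with pinned compounds in phenol-red-free DMEM containing 10% FBS.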
TDP1 cell CPT – growth inhibition of DT40 Tdp1-/-;hTDP1 cells with camptothecin (screen for TDP1 inhibitors); chicken DT40 Tdp1-/-;hTDP1 cells + 20 nM CPT, ATP luminescence, 48 h; 420,000 compounds, 12% hits; Potency, µM (top dose mostly 46.2 µM), most hits filed as inhibitors; AID 686979; further: nearly all actives have a fitted effect of over 55% in size
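Chicken DT40 Tdp1-/- cells complemented with human TDP1, 400 cells/well, exposed to compounds plus 20 nM camptothecin for at least 48 h at 37 C; viability read as ATP content by CellTiter-Glo luminescence.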
Hits are given with their value; - = inactive; ? = inconclusive; . = no result given; [ ] = dose if it differs, or a comment. The call rests on the fitted dose curve; in most records, active means well fitted curve in the direction sought with a large enough effect; inconclusive means small, poorly fitted or top-dose-only effect, or another doubt; inactive means no such curve, though single readings can be large; an effect the other way counts as inactive or inconclusive.

SMILES	HT1080 IDH1KD tx	HT1080NT lethal	DT40 TDP1 no CPT	KB-V1 cytotox	KB-3-1 tox	TDP1 cell CPT
CCC(C(=O)NC(C)(C)C)N(Cc1ccc(OC)cc1)C(=O)c1snc(C(N)=O)c1N (stereo not drawn)	-	-	?	-	-	-
Cc1ccc(NC(=O)C2CCN(S(=O)(=O)c3ccc4c(c3)OCCCO4)CC2)nc1	-	?	?	?	16µM	?
C[C@@H]1C[C@@H]2OC(=O)[C@]3(C)[C@H]2[C@@H](OC3(C)O)[C@]2(C)C(=O)C=C[C@H]12 (stereo partly drawn)	-	-	?	-	?	18µM
CC1=C(C(=O)N2CCCCCC2)CC(CC(=O)NCc2cccs2)C(=O)N1CCC1=CCCCC1 (stereo not drawn)	-	-	23µM	?	-	16µM
CCOC(=O)c1c(-c2ccccc2)oc2ccc(NS(=O)(=O)c3ccccc3)cc12	.	.	-	?	-	?
COC(=O)C[C@H]1C=C[C@H](NC(=O)Nc2ccccc2)[C@@H](CO)O1	-	-	-	-	-	-
CCOc1ccc(NC(=O)CN(c2ccc([N+](=O)[O-])cc2)S(=O)(=O)c2ccccc2)cc1	8.2µM	?	?	7.3µM	-	?
Cc1ccc(-c2nnc(N3CCC(C(N)=O)CC3)s2)cc1	.	.	.	-	?	.
Nc1[nH]c(C(=O)c2ccccc2)c(-c2ccccc2C(F)(F)F)c1C(=O)NCc1ccc(F)cc1	-	?	-	-	-	-
O=C(Nc1ccc2nn(-c3ccc(F)cc3)nc2c1)c1cccc2c(Cl)cccc12	.	.	21µM	-	-	10µM
O=C(C1CCCN1S(=O)(=O)c1ccc(Cl)c(Cl)c1)N1CCOCC1 (stereo not drawn)	-	-	-	-	-	-
O=C(Nc1ccc(Cl)cc1)N[C@@H]1CC[C@H](CCNS(=O)(=O)c2ccccc2F)O[C@@H]1CO	-	-	?	-	-	?
Cc1ccc(N(C)S(=O)(=O)c2cccc(C(=O)N(C)Cc3cnn(-c4ccccc4)c3)c2)cc1	?	-	?	5.8µM	-	?
Cc1cccc(N2C(S)=C(C#N)C(=O)NC2c2cccs2)c1 (stereo not drawn)	-	-	13µM	-	-	15µM
O=C(NCCO)/C(=C\c1ccco1)NC(=O)c1cccs1	-	-	-	-	-	-
CCn1c(-c2cccnc2)n[nH]c1=S	-	-	-	-	-	-
Cc1nn(C)c(Cl)c1CN1CCCC(C(=O)Nc2ccc(-c3cscn3)cc2)C1 (stereo not drawn)	-	-	?	.	.	16µM
Cc1ccc(-c2cc(=O)c3cc(F)ccc3[nH]2)cc1	-	-	?	?	?	23µM
COC(=O)C[C@@H]1C[C@H]2c3cc(N(C)C)ccc3O[C@H]2[C@H](CO)O1	-	-	-	-	-	-
Cn1c(=O)c(-c2ccc(Cl)cc2)nc2cnc(Oc3ccccc3)nc21	.	.	-	.	.	-
CN(Cc1ccco1)c1nc(-c2ccoc2)nc2ccccc12	.	.	-	.	.	?
Cc1nc2ccccc2n1CC(O)COC1CCCCC1 (stereo not drawn)	-	-	21µM	16µM	-	18µM
COc1ccc(-c2nc(CN3CCN(C(=O)c4ccco4)CC3)c(C)o2)c(OC)c1C	-	-	18µM	.	.	?
COc1cccc(CN2CCC2(C)C(=O)Nc2cccc(NS(C)(=O)=O)c2)c1OC (stereo not drawn)	-	-	23.1µM	-	-	18.4µM
O=C(NCCC1=CCCCC1)c1ccc2c(=O)n3c(nc2c1)CCCCC3	-	-	?	?	-	?
SMILES	HT1080 IDH1KD tx	HT1080NT lethal	DT40 TDP1 no CPT	KB-V1 cytotox	KB-3-1 tox	TDP1 cell CPT
CSc1cccc(NC(=O)COC(=O)c2ccccn2)c1	-	-	?	-	-	-
CCOC(=O)N/N=C/c1c(C)nn(-c2ccccc2Cl)c1Cl	-	-	?	-	-	?
O=C(Nc1ccccc1)N1CC[C@@]2(CCCN(C(=O)c3ccncc3)C2)C1	.	.	-	.	.	-
CCOc1cc(C(=O)Nc2cc(C(=O)OC)ccc2C)ccc1OCC(=O)N1CCOCC1	-	?	-	-	-	-
CCOc1ccc(OCC(=O)OCC(=O)NCC2CCCO2)cc1 (stereo not drawn)	-	-	-	-	-	-
COC(=O)c1ccc(CSC(=N)N)o1	-	-	?	-	-	16.4µM
COc1ccc(-c2[nH]ncc2C(=O)NCc2cccc(F)c2)cc1	.	.	-	.	.	-
O=C(Nc1ccc2nc([C@@H]3O[C@H](CO)[C@@H](O)[C@H](O)[C@H]3O)[nH]c2c1)NC(c1ccccc1)c1ccccc1	-	-	-	-	-	-
O=c1cnc2cnc(Nc3ccccc3)nc2n1C1CC1	.	.	?	.	.	-
CCCC(=O)c1ccc(OC(=O)c2c(-c3ccccc3Cl)noc2C)cc1	.	.	?	-	?	?
O=C(N/N=C/c1c[nH]c2ccccc12)c1ccn[nH]1	-	-	-	-	-	-
Cc1cc(N)n2ncc(-c3ccc(Cl)cc3)c2n1	?	?	?	?	18.4µM	18.4µM
Nn1c(COc2ccccc2F)nnc1SCC(=O)NCC1CCCO1 (stereo not drawn)	-	-	-	-	-	-
Cc1noc(C)c1CCC(=O)Nc1cc(C(=O)O)ccc1Cl	-	-	-	?	-	-
COc1cc2c(ccc3cc(OC)c(OC)c(O)c32)cc1O	?	?	9.2µM	?	-	7.31µM
COc1cc2cc(/C=C/C(=O)c3ccco3)c(Cl)nc2cc1OC	-	?	4.61µM	?	?	4.11µM
COCCOc1nc2c(c(=O)n(C)c(=O)n2C)n1Cc1cccc(OC)c1	-	-	7.31µM	?	-	8.2µM
Cc1ccccc1N1C(S)=C(C#N)C(=O)NC1c1cccs1 (stereo not drawn)	-	-	?	-	-	?
Cc1ccc(N(CC(=O)NC(C)C)C(=O)CCC(=O)Nc2ccccn2)c(C)c1	-	-	-	?	-	-
O=c1cc(CN2CCN(Cc3ccccc3)CC2)c2cc(O)ccc2o1	-	-	?	-	-	?
O=C(Nc1ccccc1)OC1CCC2CC1CCC2OC(=O)Nc1ccccc1 (stereo not drawn)	?	?	12µM	?	?	13µM
O=C(Nc1ccc2oc(-c3ccncc3)nc2c1)c1ccc([N+](=O)[O-])o1	16µM	6.5µM	5.8µM	-	?	2.9µM
